Bioassay records deposited in PubChem by several laboratories.
Anthrax LF prot: inhibitors of Bacillus anthracis lethal factor protease. P15917. multiplex microsphere protease cleavage assay, LF. inhibition, % at 10 µM. 0.12% of 360,000 active. AID 588501
BoNT-F LC inh: inhibitors of Botulinum neurotoxin F light chain protease; inhibition, % at 10 µM; Multiplex microsphere protease cleavage assay, flow cytometry; AID 588497; 0.22% of 360,000 active; in the data active = inhibition above about 35%, passing the limit was not always enough; inconclusive = no clear call, values can overlap the other calls
BH1578 lux ind: quorum light induction in luxS cqsA deficient V. cholerae; activation, % at 18.7 µM; 0.16% of 350,000 active; AID 588436; V. cholerae BH1578 lux reporter, luminescence, 6 h; in the data active = activation mostly above about 9.7%, no sharp cut-off; inconclusive = no clear call, values can overlap the other calls; inactive = mostly below about 3.7%
BoNT A protease: BoNT A light chain protease inhibition | multiplex microsphere protease substrate cleavage, flow cytometry | inhibition, % at 10 µM | 0.17% of 360,000 active | AID 588499
Autofluor counter: counter-screen for toxin protease inhibitors: compound fluorescence | compound autofluorescence counterscreen, microsphere flow cytometry; stronger effect = higher value | fluorescence intensity (concentration not given with the values) | 3.1% of 360,000 active; in the data active = fluorescence intensity above about 16000; inconclusive = no clear call, values can overlap the other calls
Each line names hits and unclear results; the compound was inactive in the other large screens. Most compounds without a hit are left out; they make up all but 3.5% or so of the library. Rule as the data show it, unless noted: active = inhibition above about 30%; inconclusive = no clear call, values can overlap the other calls; inactive = below that.

CN(Cc1ccccc1)C(=O)NC1CCCCC1	BoNT A protease inconclusive, Autofluor counter 22110
CCOC(=O)C1(C)CCN1C(=O)c1cc(OC)ccc1Br (stereo unspecified)	none
COc1ccccc1-n1c(SCC(N)=O)nnc1-c1ccc(S(=O)(=O)N2CCCCC2)cc1	Autofluor counter 22234
CC(=O)c1cccc(NC(=O)Nc2ccc(C(=O)N3CCCC3)cc2)c1	Autofluor counter 22040
CC(C)(C)NC(=O)CN(C(=O)CS(=O)CC(=O)Nc1ccc(F)cc1)c1ccc(F)c(Cl)c1 (stereo unspecified)	Autofluor counter 20160
Cc1c(N2C(=O)CSC2c2ccco2)c(=O)n(-c2ccccc2)n1C (stereo unspecified)	none
COc1cc(C(C[N+](=O)[O-])c2c(C)[nH]c3ccccc23)cc(OC)c1OC (stereo unspecified)	Autofluor counter 21574
COc1ccccc1/C=C/C=C1\Oc2c(ccc(O)c2CN2CCN(CCO)CC2)C1=O	BoNT A protease 31.0
Cc1cccn2c(=O)c(C=O)c(N3CCCCC3)nc12	none
CC(C)(C)NC(=O)CN(C(=O)CS(=O)CC(=O)Nc1ccc(F)cc1)c1cccc(F)c1 (stereo unspecified)	none
COc1nn(CC(=O)N2N=C(C)CC2(O)C(F)(F)F)cc1[N+](=O)[O-] (stereo unspecified)	Autofluor counter 24478
Cc1ccc(S(=O)(=O)N2CCC(C(=O)NCCCN3CCCCCC3)CC2)cc1	Autofluor counter 24422
O=S(=O)(c1cccs1)N1CCN(c2ccc(O)cc2)CC1	none
Cc1ccc(C(=O)N/C(=C\c2ccccc2)C(=O)NCCCn2ccnc2)cc1	none
CN[C@@H](C)C(=O)NC[C@H]1O[C@@H](n2cnc3c(N)ncnc32)[C@H](O)[C@@H]1O	none
CN(C)c1ccc2c3c(ccc(N(C)C)c13)C(=O)OC2	none (no result: Anthrax LF prot, BoNT-F LC inh, BoNT A protease, Autofluor counter)
Cc1ccc(NC(=O)CSc2nnc(-c3ccc(S(=O)(=O)N4CCCC4)cc3)o2)cc1C	Autofluor counter 21954
O=C(NCc1ccco1)C(C(=O)c1ccc(F)cc1)n1ccccc1=O (stereo unspecified)	none
Cc1c(C(=O)N/N=C/c2ccncc2)nnn1-c1nonc1N	none
O=C(c1ccc2ccccc2c1)N1CCCC1	none
Clc1ccc(Cc2ccccc2)nn1	Autofluor counter 21162
COC(=O)CC1COc2ccccc2N1C(=O)c1ccc(C(C)(C)C)cc1 (stereo unspecified)	BoNT A protease inconclusive, Autofluor counter 20115
CCOC(=O)c1c(N/N=C/c2ccncc2)n[nH]c1C	none
Cc1c(NC(=O)C(C)OC(=O)c2cc(Cl)ccc2O)c(=O)n(-c2ccccc2)n1C (stereo unspecified)	none
COC(=O)Cc1ccc(NC(=O)c2ccc(NC(=O)c3ccco3)cc2)cc1	none
CCCCC(CC)CNC(=O)CN1C(=O)NC2(CCc3ccccc32)C1=O (stereo unspecified)	none
CC(C)(C)NC(=O)NC(=O)COC(=O)CCCc1c[nH]c2ccccc12	Autofluor counter 24864
Cc1cc(C)c(S(=O)(=O)c2c(C)cccc2C)c(OCC(C)C)n1	Autofluor counter 23555
O=C(NCc1ccccc1F)c1ccncc1	none
Cc1ccc(S(=O)(=O)N(C)c2ccc(C(=O)N(C)Cc3nc4ccccc4c(=O)[nH]3)cc2)cc1	none
Cc1ccc(/C=N/NC(=O)c2ccco2)s1	Autofluor counter 25160
CCCN(C(=O)CCl)C1=CCCCC1	none
Cc1cc(NC(=O)CSC2=Nc3ccccc3C3=NC(Cc4ccccc4)C(=O)N23)n[nH]1 (stereo unspecified)	BH1578 lux ind 26
O=C1C=C(NCc2ccc(Cl)c(Cl)c2)C2(CCCCC2)O1	none
Cn1c(=O)oc2cc(S(=O)(=O)NCCC(=O)N3CCc4ccccc43)ccc21	BoNT A protease inconclusive, Autofluor counter 21642
CCOc1ccc(N2CC(C(=O)NCCc3ccc(S(N)(=O)=O)cc3)CC2=O)cc1 (stereo unspecified)	none
COc1cc(C(=O)OCC(C)=O)cc(NC(=O)c2ccco2)c1OC	none
COc1ccc(CCN2CC(C(=O)OCc3ccccc3Cl)CC2=O)cc1OC (stereo unspecified)	Autofluor counter inconclusive
COc1ccc(-c2c(-c3cc(OC)cc(OC)c3)n(C)c3ccc(-c4ccc5[nH]ccc5c4)cc23)cc1	none
O=C(Nc1ccccc1Cl)N1CCSc2ccccc21	none
CNC(=O)COC(=O)c1[nH]c(C)c(C(C)=O)c1C	BoNT A protease inconclusive, Autofluor counter 16399
COc1ccc2[nH]c(=O)c(CN(C(=O)NC3CCCCC3)C3CCCCC3)cc2c1	none
C/C(=N\N(C)C)C1=C(O)c2ccccc2C1=O	none
O=S(=O)(c1ccc2oc3ccccc3c2c1)N1CCOCC1	Autofluor counter 16805
O=C(NCc1ccccc1)C1C2C=CC3(CN(Cc4cccnc4)C(=O)C13)O2 (stereo unspecified)	Autofluor counter 19359
CSc1ccc(C2Nc3ccccc3-c3cc(C)nn32)cc1 (stereo unspecified)	Autofluor counter 21584
CCCN1C(=O)C(Cc2nc3ccccc3c(=O)n2-c2ccccc2)c2ccccc21 (stereo unspecified)	none
CC(Nc1cc(N2CCN(C(=O)C(C)(C)C)CC2)ccc1[N+](=O)[O-])c1ccccc1 (stereo unspecified)	Autofluor counter 23558
CC(C)(C)CC(=O)Nc1nn[nH]n1	none
CCCCN1C(=O)NC(=O)C2(Cc3c(nc4c(C)cccn4c3=O)N3CCc4ccccc4C32)C1=O (stereo unspecified)	none
CCCCN1C(=O)C(NC(=O)c2cccnc2)(C(F)(F)F)C2=C1CC(C)(C)CC2=O (stereo unspecified)	Autofluor counter 23010
CS(=O)(=O)N1CCC(Oc2ccccc2C(=O)NCCCc2cccnc2)CC1	none
COc1ccc2[nH]c(=O)c(CN(CCO)C(=O)c3cccs3)cc2c1	Autofluor counter 22556
Cc1ccc(OCC(=O)Nc2ccc3c(c2)nc2n3CCOC2)cc1	BoNT A protease inconclusive, Autofluor counter 20169
CCOc1ccc2[nH]c3c(N4CCN(c5ccccn5)CC4)ncnc3c2c1	Autofluor counter 18129
CC(CNc1nc2ccccc2n2cnnc12)c1ccccc1 (stereo unspecified)	none
Cc1cc2cc(C=O)c(Cl)nc2cc1C	Autofluor counter 17857
CCn1ncc(C2=NOC(C(=O)Nc3cccnc3)C2)c1C (stereo unspecified)	Autofluor counter 22133
CC1(C)CC(=NNC(=O)c2n[nH]c3c2CCC3)CC(C)(C)N1	BoNT-F LC inh 37
O=C(CN1CCN(Cc2ccccc2)CC1)c1ccccc1	none
CN(CCO)C(=O)CCC(=O)Nc1ccc(S(N)(=O)=O)cc1	Autofluor counter 17212
COc1ccc(OC)c(NC(=O)C2CCC(CNc3c(N4CCOCC4)c(=O)c3=O)CC2)c1 (stereo unspecified)	none
CCc1ccc(CCC(=O)Nc2nnc(C)s2)o1	BoNT A protease inconclusive, Autofluor counter 20941
COCC(=O)Nc1ccc(S(=O)(=O)NCCc2ccccc2)cc1	Autofluor counter 16357
Cc1cc(NC(=O)c2ccc(NC(=O)CC(C)C)cc2)no1	Autofluor counter 19975
c1ccc(-c2cnc(-c3ccccc3)nc2)cc1	BoNT A protease inconclusive
